Values without a mark were called inactive. Calls come from the whole dose curve; as a rule, active = well fitted activation curve with a large enough effect; inconclusive = small, poorly fitted or top-dose-only effect; inactive = flat fitted curve, though single readings scatter.
Test: Cellular Toxicity (caspase-3) N2a (AID 665);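 note: compound exposure lasted 16 h at 37 °C before readout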
Details: N2a cells, luminescence, normalized: DMSO 0%, 10 µM staurosporine 100%; series mostly up to 92.2 µM; caspase-3 activation: at the top concentration
From the text: NIH Chemical Genomics Center [NCGC]
NIH Molecular Libraries Screening Centers Network [MLSCN]
National Institutes of Environmental Health Sciences [NIEHS]
National Toxicology Program [NTP]
We have developed a 1536-well cell-based assay for quantitative high throughput screening (qHTS) against a number of cell lines to determine in vitro caspase 3/7 activity of small molecules. This particular assay uses the N2a cell line which is derived from mouse neuroblastoma.
NCGC Assay Protocol Summary:
The Caspase-Glo 3/7 assay (Promega) is a homogeneous method to measure caspase-3 and caspase-7 activities in cultured cells. The quantitation of caspase 3/7 activity is based on the cleavage of a peptide-aminoluciferin substrate. After caspase cleaves the substrate the free aminoluciferin is liberated and serves as the substrate of luciferase, which generates the light. The luminescent signal is proportional to the amount of caspase 3/7 activity present.
Using the Caspase-Glo 3/7 assay, the amount of caspase 3/7 activity was measured in the N2a cells with complete culture medium following compound treatment for 16 hours. The assay was performed in opaque white 1536-well plates. In the screen, staurosporine and doxorubicin were used as positive controls. Library compounds were measured for their ability to cause the activation of caspase 3/7 in the cell line, as reflected by an increase in luminescence signal, in a concentration-dependent manner. Data were normalized to the controls for basal activity (DMSO only) and 100% stimulation (10 uM staurosporine). AC50 values were determined from concentration-response data modeled with the standard Hill equation.
qHTS protocol for caspase 3/7 assay in mouse N2a cell line
[Step] [Parameter] [Value] [Description]
1. Reagent; 5 uL; 1500 mouse N2a cells/well
2. Time; 5 hr; 37 °C incubation
4. Controls; 23 nL; doxorubicin 7 pM to 100 uM & staurosporine 1.4 pM to 20 uM
5. Time; 16 hr; 37 °C incubation
6. Reagent; 5 uL; Caspase-Glo 3/7 reagent
7. Time; 1 hr; Room Temperature
8. Detection; Luminescence; Viewlux plate reader
Keywords: caspase 3/7, apoptosis, mouse N2a cell line, luminescence, NTPHTS, NTPHTS_NCGC, NIEHS, EPA, DSSTox, MLSMR, MLSCN, NIH Roadmap, qHTS, NCGC

Compound | caspase-3 activation
Nc1ccccc1C(=O)OCCc1ccccc1 | -15%
CCCCCCCCn1sccc1=O | -11.3%
O=C(O)C1C(C(=O)O)C2(Cl)C(Cl)=C(Cl)C1(Cl)C2(Cl)Cl (configuration not stated) | -1.69%
COP(=O)(OC)O/C(=C\Cl)c1cc(Cl)c(Cl)cc1Cl | 2.27%
O=C(CCl)c1ccccc1 | -0.436%
[CH3][Hg][Cl] | -13.2%
C#CCO | 1.35%
N#CC(Cl)Cl | -3.69%
[Cd+2].[Cl-].[Cl-] | -6.85%
c1ccc2cc3c(cc2c1)-c1cccc2cccc-3c12 | 3.79%
C(=NC1CCCCC1)=NC1CCCCC1 | 0.61%
O=[N+]([O-])C(Br)Br | -2.69%
Oc1c(Br)c(Br)c(Br)c(Br)c1Br | 10.4%
CC(C)CC(C)Nc1ccc(Nc2ccccc2)cc1 (configuration not stated) | 4.38%
OC(c1ccc(Cl)cc1)(c1ccc(Cl)cc1)C(Cl)(Cl)Cl | -2.01%
CC(=O)[O-].CC(=O)[O-].O.O.[Cd+2] | -6.49%
N#CSCSC#N | -13.9%
O=C1C2(Cl)C3(Cl)C4(Cl)C(Cl)(Cl)C5(Cl)C3(Cl)C1(Cl)C5(Cl)C24Cl (configuration not stated) | 24.7%
O=[N+]([O-])c1cc(C(F)(F)F)cc([N+](=O)[O-])c1Cl | -2.2%
CN(C)c1ccc(N=O)cc1 | -11.9%
FC(F)(F)c1ccc(Cl)cc1 | 2.77%
C[C@@H]1CC[C@@]2(OC1)O[C@H]1[C@@H](O)[C@H]3[C@@H]4CC[C@H]5C[C@@H](O[C@@H]6O[C@H](CO)[C@H](O[C@@H]7O[C@H](CO)[C@@H](O)[C@H](O[C@@H]8OC[C@@H](O)[C@H](O)[C@H]8O)[C@H]7O[C@@H]7O[C@H](CO)[C@@H](O)[C@H](O[C@@H]8O[C@H](CO)[C@@H](O)[C@H](O)[C@H]8O)[C@H]7O)[C@H](O)[C@H]6O)[C@H](O)C[C@]5(C)[C@H]4CC[C@]3(C)[C@H]1[C@@H]2C | -12.9%
